Several values for one entry are separate records, joined by “and”; a condition that tells them apart may be missing. Equal values may be shown once. Inconclusive results are not listed. Some compounds were tested as several samples or in several runs, with calls that do not always agree. Unmarked numbers belong to inactive results. Activity calls are given as the source filed them. Calls follow the shape of the dose curve; as a rule, active = well fitted inhibition curve with a large enough effect; inconclusive = small, poorly fitted or top-dose-only effect; inactive = flat fitted curve, though single readings scatter.
tested on: HEK293; experiment: Cytotoxic Profiling of Annotated Libraries Using Quantitative High-Throughput Screening (AID 1296008); conditions: Five cell lines viability, CellTiter-Glo ATP luminescence, 48-72 h; max response: hits give low values; also: nearly all actives have a fitted effect of over 60% in size
From the text: Cell-based phenotypic screening is a commonly used approach to discover biological pathways, novel drug targets, chemical probes and high-quality hit-to-lead molecules. Many hits identified from high-throughput screening campaign are ruled out through a series of follow-up potency, selectivity/specificity, and cytotoxicity assays. Prioritization of molecules with little or no cytotoxicity for a more in-depth downstream evaluation influence the future direction of projects, so cytotoxicity profiling of the screening libraries at early stage is essential for increasing the likelihood of candidate success. […] For the annotated library, we also examined the primary targets and mechanistic pathways regularly associated with cell death. To our knowledge, this is the first study to use high-throughput screening to profile large libraries for cytotoxicity assessment in both normal and cancer cell lines. In summary, the results generated here constitutes a valuable resource for the scientific community and provides insight on identifying cytotoxic compounds with particular mechanisms of action, and prioritizing compounds with suitable cytotoxicity profile for further evaluation.
A pintool (Kalypsys) was used to transfer 23 nL of compound solution to the 1536-well assay plates. After 48 or 72 hr incubation at 37 degree Celsius, 5% CO2 and 95% humidity, 2.5 uL of CellTiter-Glo (Promega) was dispensed into each well using a dispenser (Aspect Automation, St. Paul, MN) with solenoid valves (Lee Valves, Westbrook CT). Plates were left at room temperature for 10 min before imaging the ATP-coupled luminescence using a ViewLux microplate imager (PerkinElmer, Waltham, MA).
% is scaled to controls: 0 for no effect and ±100 for the full control effect; potency is read from the fitted curve at half-maximal effect.

SMILES | max response | Potency | outcome
O=C(CC12CC3CC(CC(C3)C1)C2)Nc1cccc2nc(NCCNCCO)ccc12 | -37.5% | – | –
CCC(=O)NCC[C@@H]1CCc2ccc3c(c21)CCO3 | -0.876% | – | –
CC[C@H](C)C(=O)O[C@H]1C[C@H](O)C=C2C=C[C@H](C)[C@H](CC[C@@H](O)C[C@@H](O)CC(=O)O)[C@H]21 | 0.44% | – | –
O=S(=O)(O)c1ccc2cc(N=Nc3cc(S(=O)(=O)O)c4cccnc4c3O)ccc2c1 | -8.8% and -0.547% | – | –
N=C1SC(=Cc2ccc(-c3ccc4c(c3)C(=O)NC4=O)o2)C(=O)N1c1ccc(Br)cc1 | 1.89% | – | –
Cc1[nH]c(C=C2C(=O)Nc3ccc(S(=O)(=O)N(C)c4cccc(Cl)c4)cc32)c(C)c1C(=O)N1CCN(C)CC1 | – | 5.26 µM (active) | –
CC(C)CNc1ccnc(NCc2csc(-c3ccccc3)n2)n1 | – | 5.26 µM (active) and 1.64 µM (active) | –
CC[C@@H]([C@H](C)O)n1ncn(-c2ccc(N3CCN(c4ccc(OCC5CO[C@@](Cn6cncn6)(c6ccc(F)cc6F)C5)cc4)CC3)cc2)c1=O (stereo not given in full) | – | 14.8 µM (active) | –
O=c1cc(-c2ccc(O)c(O)c2)oc2cc(O)cc(O)c12 | – | – | inactive
COc1c(C)c2c(c(O)c1CC=C(C)CCC(=O)OCCN1CCOCC1)C(=O)OC2 | – | 3.72 µM (active) | –
CCC=CC[C@H]1C(=O)CC[C@@H]1CC(=O)OC | 3.57% | – | –
COc1cc(Cl)cn2c(-c3cccc(NC4CNC4)n3)cnc12 | -13.3% | – | –
NS(=O)(=O)c1cc(Cl)c(Cl)c(S(N)(=O)=O)c1 | 0.982% | – | inactive
Clc1ccc(C2(c3ccc(-c4cn[nH]c4)cc3)CCNCC2)cc1 | – | 5.26 µM (active) and 10.3 µM (active) | –
C[C@H](c1ccc(F)cc1CCCC(=O)O)N(c1cc(F)ccc1F)S(=O)(=O)c1ccc(Cl)cc1 | -10.5% | – | inactive
CC(C)(CO)[C@@H](O)C(=O)NCCC(=O)O | – | – | inactive
CC[C@]1(O)C[C@H]2CN(CCC3=c4ccccc4=N[C]3[C@@](C(=O)OC)(c3cc4c(cc3OC)N(C)[C@H]3[C@@](O)(C(N)=O)[C@H](O)[C@]5(CC)C=CCN6CC[C@]43[C@@H]65)C2)C1 | – | 0.0166 µM (active) | –
N#CC1(c2cccc(C(=O)Nc3cc(Oc4ccc5nc(NC(=O)C6CC6)sc5n4)ccc3F)c2Cl)CC1 | – | 13.2 µM (active) and 6.51 µM (active) | –

SMILES | max response | Potency | outcome
O=C(CO)N1CCC(c2[nH]nc(-c3ccc(Cl)cc3)c2-c2ccncn2)CC1 | -13.1% and -1.15% | – | –
COc1nccc(-c2c(-c3ccc(F)cc3)ncn2C2CCC(O)CC2)n1 (stereo not given) | -17.3% | – | inactive
COc1ccc(CCC(=O)Nc2nc3ccc(Cl)cc3s2)cc1OC | -26% | – | –
CCC[C@H](Nc1nc(-c2ccc(NC(=O)NCC)c(OC)c2)ncc1C)c1cccnc1 | -101% | – | –
C[C@@]1(C(=O)Nc2ccc(F)nc2)CCCN1c1nc(Nc2cc(C3CC3)[nH]n2)c2cccn2n1 | – | 3.72 µM (active) | –
CCN(CC)CCCCNc1nc2cc(Cl)c(Cl)cc2nc1-c1ccc(-c2cccs2)s1 | – | 29.6 µM (active) | –
COc1ccc(-c2ccc3ncc4c(c3c2)n(-c2ccc(N3CCNCC3)c(C(F)(F)F)c2)c(=O)n4C)cn1 | -112% | 0.0092 µM (active) | –
O=C(Nc1cccc2c(=O)cc(-c3nn[nH]n3)oc12)c1ccc(OCCCCc2ccccc2)cc1 | – | 18.7 µM (active) | –
C[C@@]1(c2cc(-c3cncnc3)c(F)cc2F)CCSC(N)=N1 | 1.85% and -22.9% | – | –
CC(O)=C(C#N)C(=O)Nc1ccc(C(F)(F)F)cc1 | – | 11.8 µM (active) | –
CS(=O)(=O)c1ccc(C2=C(c3ccccc3)C(=O)OC2)cc1 | – | – | inactive
O=C(c1ccc(C=Cc2n[nH]c3ccccc23)cc1)N1CCNCC1 | -9.22% | – | –
Cc1ccc(NC(=O)c2ccc(CN3CCN(C)CC3)cc2)cc1Nc1nc(-c2cccnc2)cs1 | – | 8.33 µM (active) | –
COc1ccc2cc1Oc1ccc(cc1)C[C@H]1c3cc(c(OC)cc3CCN1C)Oc1c(OC)c(OC)cc3c1[C@H](C2)N(C)CC3 | – | 11.8 µM (active) | –
COc1cc(Nc2nc3ccccc3nc2NS(=O)(=O)c2ccc(NC(=O)c3ccc(C)c(OC)c3)cc2)cc(OC)c1 | – | – | inactive
CNC(=O)c1cc(Oc2ccc(NC(=O)Nc3ccc(Cl)c(C(F)(F)F)c3)c(F)c2)ccn1 | – | 7.43 µM (active) | –
C[C@]12CC[C@@H]3c4ccc(O)cc4CC[C@H]3[C@H]1[C@@H](O)[C@@H](O)[C@H]2O | – | – | inactive
CCCCn1c(=O)n(Cc2ccccc2F)c(=O)c2[nH]c(Cc3ccc(NC(C)=O)cc3)nc21 | -5.59% and -2.73% | – | –
